About 1,600 (0.43%) of roughly 370,000 compounds were called active. No stated cut-off is given here; in the data, active means inhibition above about 24%; inactive means the rest. Only a selection was taken, and actives are over-represented in it overall.

For orientation: inhibition means the drop in the measured response relative to a control, in per cent.

The test addresses Major prion protein (Homo sapiens) (UniProt P04156). Nature of the test: inhibitors of human cell surface prion protein PrPC, primary screen, cell-based, TR-FRET (AID 720596). Further: 0% = median of the test wells and 100% = reference compound wells. Conditions: TR-FRET read-out, at 13.8 µM, stronger effect = higher value. (Time-resolved FRET reads energy transfer from a long-lived donor to a nearby acceptor.)
As for `Clc1ccc(-c2cc(COc3ccccc3)no2)cc1Cl`, the inhibition is -6.65% (inactive).
Next, `CCCCC(=O)NC(c1ccc(OC)c(OC)c1)c1ccc2cccnc2c1O` (stereo not drawn): 28.6% (active).
For `CCOC(=O)C1CCN(C(=O)COc2cc(C)c(Br)c(C)c2)CC1`, the inhibition is 0.57% (inactive).
Next, `CCOc1ccccc1OCCCNCc1ccccc1`: -4% (inactive).
The value for `Cc1cc2cc(CNC(=O)c3cccs3)ccc2[nH]1` was 7.85% (inactive); that for `Cc1cc2cc(CNC(=O)c3ccc(S(=O)(=O)N4CCOCC4)cc3)ccc2[nH]1` was 27.4% (active); that for `CCCC[C@H]1C2CC(OC(=O)NCc3ccccc3)C(C2)[C@H]2CCCCN21` (stereo partly drawn) was -9.6% (inactive).
In the case of `CCC(C)NC(=O)N[C@@H](CCSC)C(=O)O` (stereo partly drawn), the inhibition is -4.34% (inactive).
The value for `Cc1cccc(NC(=O)Cn2c(=O)n(Cc3ccccc3)c(=O)c3c(C)c(C)sc32)c1` was 4.63% (inactive); that for `Cc1ccc(NC(=O)N2c3ccccc3SC2c2ccco2)c(C)c1` (stereo not drawn) was 2.15% (inactive); that for `Cn1c(=S)sc2ccc3ccccc3c21` was 51.9% (active).
Next, `CCOc1ccc(NC(=O)C2CC(=O)N=C(N)S2)cc1` (stereo not drawn): 3.27% (inactive).
The value for `CN(CCC(=O)Nc1cc(S(=O)(=O)N(C)C)ccc1Cl)CC(=O)Nc1ccc(F)cc1` was -6.03% (inactive); that for `N#C/C=C1\Sc2ccccc2C(=O)N1CC(=O)N1CCN(S(=O)(=O)c2ccccc2)CC1` was 59.8% (active).
For `O=C(CCS(=O)(=O)c1ccccc1)Nc1ccc(Cl)c(Cl)c1`, the inhibition is 4.48% (inactive).
For `O=C(c1ccc(-c2ccccc2)cc1)C1CCCN(C(=O)c2cncs2)C1` (stereo not drawn), the inhibition is 6.46% (inactive).
Next, `O=C(Cn1nnc(-c2ccccc2)n1)NC(=O)NC1CCCC1`: 1.46% (inactive); `CCN(CC)c1ccc(C(=O)NNC(=O)CCc2nc3ccccc3c(=O)[nH]2)cc1`: 1.99% (inactive).
The value for `C=CCn1c(O)c(/C=N/N2CCOCC2)c(=O)[nH]c1=S` was -4.21% (inactive).
Consider `O=C(Nc1ccc(N2CCN(C(=O)c3ccccc3)CC2)c(Cl)c1)c1cccnc1`, for which the inhibition was 26.1% (active).
Next, `O=C(Nc1ccc(F)cc1)Nc1nnc([C@H]2C[C@H](O)[C@@H](CO)O2)s1`: 1.64% (inactive); `Cc1ccc(Cn2cc(C(=O)NN)c(=O)c3ccc(F)cc32)cc1`: -1.23% (inactive); `O=C(CCCCCN1C(=O)C2C3C=CC(C3)C2C1=O)Nc1ccccc1` (stereo not drawn): 3.7% (inactive).
Next, `CN(O)C(=S)c1ccccc1`: 36.8% (active).
As to `COc1ccc(C(=O)Cn2nnc(-c3ccc(N4CCOCC4)cc3)n2)cc1OC`, the inhibition was 2.45% (inactive).
Regarding `O=C(CCCOc1ccccc1)Nc1cccc(C(=O)O)c1`, the inhibition was 2.69% (inactive).
Next, `Fc1ccc2[nH]c3c(N4CCSCC4)ncnc3c2c1`: 40.8% (active); `CCOC(=O)c1c(-c2ccccc2)oc2ccc(OC(=O)N(C)C)cc12`: -3.58% (inactive); `COC(=O)c1sccc1NC(=O)CC1C(=O)NCCN1C(=O)Nc1ccc(F)cc1F` (stereo not drawn): 4.59% (inactive).
The value for `Cc1sc2ncnc(SCC(=O)NC3CCS(=O)(=O)C3)c2c1C` (stereo not drawn) was 9.26% (inactive).
Next, `O=C(Nc1ccc(C2CC2(Cl)Cl)cc1)c1cccc([N+](=O)[O-])c1` (stereo not drawn): 25.6% (active); `CC(C)N(Cc1nc(-c2ccc3c(c2)OCO3)no1)CC1CCC(=O)N1` (stereo not drawn): 7.11% (inactive); `COc1cccc2sc3cc(NCC[C@@H]4CCCN4C)ccc3c(=O)c12`: 44.1% (active).
In the case of `CCN1CCN(C(=O)C2CCCN(S(=O)(=O)c3ccc(OC)c(OC)c3)C2)CC1` (stereo not drawn), the inhibition is -1.58% (inactive).
The value for `CCCCCn1nnnc1-c1nc2cc3ccccc3cc2[nH]c1=O` was -2.3% (inactive); that for `Cc1ccc(SCC(=O)NNC(=O)c2ccc(S(C)(=O)=O)cc2)cc1` was -1.94% (inactive).
The value for `CCn1c(SCC(=O)Nc2nc(C)cs2)nnc1C(C)NC(=O)c1ccccc1` (stereo not drawn) was -3.46% (inactive).
Next, `CC(=O)c1c(C)[nH]c(=S)c(C#N)c1-c1ccc(F)cc1`: 2.25% (inactive); `O=C1CCCC2=C1C(c1cccs1)n1nc(SCc3ccccc3)nc1N2` (stereo not drawn): 50.8% (active).
As for `COc1ccc(NC(=O)CN(C)C(=O)c2cc(C3CC3)nn2-c2ccccc2)cc1`, the inhibition was 10.2% (inactive).
Next, `COc1cc(-n2c(=S)[nH]c3ccc(C)cc3c2=O)c(Cl)cc1Cl`: 41% (active); `COc1ccccc1CNC(=O)c1cc(-c2cc(F)ccc2OC)n[nH]1`: -1.69% (inactive); `Cn1cnc(S(=O)(=O)N2C[C@@H](O)COC[C@@H]3O[C@H](CC(=O)NC4CCC4)CC[C@H]32)c1`: 9.27% (inactive).
Next, `COc1ccc(C[C@H]2CN3C(=NC[C@H]3C)N2CCNC(=O)CCC2CCCCC2)cc1`: -0.91% (inactive); `COc1ccc(S(=O)(=O)N2CCCC(C(=O)N3CCN(C)CC3)C2)cc1C` (stereo not drawn): 2.94% (inactive).
The value for `O=C(c1ccc(F)cc1)c1cn(Cc2ccc(F)cc2)c2cc3c(cc2c1=O)OCCO3` was 34.4% (active); that for `COc1ccc(/C=C/CN2CCCC(C(=O)c3cc(F)ccc3F)C2)cc1` (stereo not drawn) was 3.26% (inactive).
With `Cc1sc2ncnc(SCC(=O)Nc3ccc(CN4CCCC4)cc3)c2c1C`, the inhibition was 33.7% (active).
Next, `CC1=CCC2C(=O)N(c3cccc(C(=O)NC(C)c4ccccc4)c3)C(=O)C2C1` (stereo not drawn): -1.98% (inactive).
Consider `CCN(CC)N=Nc1cccc(NC(C)=O)c1`, for which the inhibition was -7.3% (inactive).
For the compound `CCCCNC(=O)c1onc(CSc2cccc(OC)c2)c1C(=O)O`, the inhibition is 0.43% (inactive).
Next, `CCOC(=O)C1=CCC(c2ccc(F)cc2)N(S(=O)(=O)c2ccc(C)cc2)C1` (stereo not drawn): 0.96% (inactive); `CCCN(CCC)S(=O)(=O)c1ccc(C(=O)N2CC3CCC(CC3)C2)cc1`: 0.5% (inactive); `CCCc1nc(SCC(=O)Nc2ccc(S(=O)(=O)N(C)C)cc2)c2ccccc2n1`: 52.8% (active).
Next, `CC1CC1C(=O)OCC(=O)Nc1cccc(F)c1` (stereo not drawn): -3.56% (inactive).
Consider `COC(=O)c1c(-c2cccs2)csc1NC(=O)CSc1ncnc2sc(C)c(C)c12`, for which the inhibition was -2.84% (inactive).
Next, `O=C(CCN1CCCO1)N1CCCC(N2CCN(c3cccc(C(F)(F)F)c3)CC2)C1` (stereo not drawn): 1.86% (inactive); `COc1ccc(-c2c(C)cc3oc(=O)cc(-c4ccccc4)c3c2C)cc1C=O`: 4.67% (inactive); `Cc1c(NC(=O)CN2C(=O)C(=O)N(Cc3ccccc3)C2=O)c(=O)n(-c2ccccc2)n1C`: -0.02% (inactive).
For the compound `O=C(CCn1nnnc1CN1CCOCC1)N1CCC(c2ccccc2Cl)C1` (stereo not drawn), the inhibition is 1.76% (inactive).
The value for `C[C@H]1CN([C@@H](C)CO)C(=O)CCCn2cc(nn2)CO[C@@H]1CN(C)S(=O)(=O)c1cccs1` was 6.24% (inactive).
Next, `Cc1ccc(C)c(NC(=O)CCS(=O)(=O)c2ccccc2)c1`: 4.81% (inactive).
The value for `CN(C)C(=O)c1nc2ccc(Cl)cn2c1CNCc1cccc(OC(F)(F)F)c1` was -9.54% (inactive).
